Assay results taken from PubChem BioAssay (NCATS).
Records with an inconclusive call do not appear. The source made the active and inactive calls. The call rests on the fitted dose curve; in most records, active means well fitted inhibition curve with a large enough effect; inconclusive means small, poorly fitted or top-dose-only effect; inactive means no such curve, though single readings can be large or run the other way.

test: Primary fluorescence-based thiol-reactive (MSTI) qHTS assay for identification of artifact compounds. (AID 1845221); details: MSTI thiol-reactivity probe, 1 h; series mostly up to 53.8 µM; activity change, negative = thiol reactive: at the top concentration; further: nearly all actives have a fitted effect of over 65% in size;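 on activity change, negative = thiol reactive: thiol-reactive compounds lower the probe fluorescence signal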
In short: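 MSTI probe at 4 uM final in 2% DMSO/PBS pH 7.4; compounds, 1 h at room temperature in dark. Fluorescence Ex/Em 525/598 nm, normalised to Acetyl-MSTI and MSTI, fitted to 4-parameter Hill.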
Potency means the concentration at half of the fitted maximal effect.

SMILES | activity change, negative = thiol reactive | Potency
COC(=O)CC1CC(c2ccc(O)cc2)=NO1 (centres undefined) | -3.13% (inactive) | –
COc1nc2sc(C(=O)NC3CC3)c(N)c2c(C)c1Cl | -6.15% (inactive) | –
CC1(c2nc3c(C(N)=O)cccc3[nH]2)CCCN1 (centres undefined) | -8.31% (inactive) | –
COC(=O)N[C@H](C(=O)N1[C@@H]2CC[C@@H](C2)[C@H]1c1nc2ccc(-c3ccc4c(c3)C(F)(F)c3cc(-c5cnc([C@@H]6CCC7(CC7)N6C(=O)[C@@H](NC(=O)OC)C(C)C)[nH]5)ccc3-4)cc2[nH]1)C(C)C | 33.7% [at 25.6 µM] (inactive) | –
CC1(C)CC[C@]2(C(=O)O)CC[C@]3(C)C(=CCC4[C@@]5(C)C[C@@H](O)[C@H](O)C(C)(C)C5CC[C@]43C)C2C1 (some centres undefined) | -13.4% [at 25.6 µM] (inactive) | –
CC1=C(/C=C/C(C)=C\C=C\C(C)=C/C(=O)O)C(C)(C)CCC1 | -18.5% (inactive) | –
CC(=O)N1CCN(Cc2ccc([C@H](C)Nc3nccc(N4C(=O)OC[C@@H]4C(C)C)n3)cc2)CC1 | 35.5% (inactive) | –
C=C[C@H]1CN2CC[C@H]1C[C@@H]2C(O)c1ccnc2ccc(OC)cc12 (some centres undefined) | 55.1% (inactive) | –
Cc1cc(C)c2c(N)c(C(=O)NCc3ccc(Cl)cc3)sc2n1 | 37.4% (inactive) | –
COc1ccc2c(OC)c3ccoc3nc2c1OC | 13% (inactive) | –
CC(C)CN(C[C@@H](O)[C@H](Cc1ccccc1)NC(=O)O[C@@H]1CO[C@H]2OCC[C@H]21)S(=O)(=O)c1ccc(N)cc1 | 142% (inactive) | –
O=C(O)c1cn(C2CC2)c2cc(N3C[C@@H]4C[C@H]3CN4)c(F)cc2c1=O | 1.1% (inactive) | –
COc1cc2oc(-c3ccc(O)cc3O)cc2c(OC)c1CC=C(C)C | – | 6.56 µM (active)
Cc1c(C(=O)Nc2ccc(N3CC(C)OC(C)C3)nc2)cccc1-c1ccc(OC(F)(F)F)cc1 (centres undefined) | 41.1% (inactive) | –
